According to PubChem BioAssay (NCATS):
Inconclusive results are not listed. Activity calls are given as the source filed them. Calls come from the whole dose curve; as a rule, active = well fitted cell-killing curve with a large enough effect; inconclusive = small, poorly fitted or top-dose-only effect; inactive = no such curve, though single readings can be large or run the other way.

Experiment: qHTS of pediatric cancer cell lines to identify multiple opportunities for drug repurposing: Primary screen for Saos-2 cells (AID 1347097); note: nearly all actives have a fitted effect of over 40% in size
Conditions: Saos-2 viability, CellTiter-Glo ATP luminescence, 48 h; series mostly up to 46 µM; activity change, negative = cytotoxic: at the top concentration
Procedure, shortened: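 Viability was measured as metabolically active cells after 48 hours of treatment, read by CellTiter-Glo luminescence. Compounds were tested at multiple final concentrations, giving concentration-response curves.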
% is set by controls: 0 for no effect and ±100 for the full control effect; potency is the fitted concentration of half-maximal effect.

Compound | activity change, negative = cytotoxic | Potency
CC(C)CC(N(C)C)C1(c2ccc(Cl)cc2)CCC1 (stereo not drawn) | -20.4% (inactive) | –
COc1ccc(Cc2nccc3cc(OC)c(OC)cc23)cc1OC | -23.2% (inactive) | –
Cc1sc2c(c1C)C(c1ccc(Cl)cc1)=N[C@@H](CC(=O)OC(C)(C)C)c1nnc(C)n1-2 | – | 1480 nM (active)
C[C@@H]1[C@@H](CC(C[C@H]2O[C@@H]3O[C@]4(C)CC[C@@H]5[C@H](C)CC[C@@H]([C@H]2C)[C@@]35OO4)C[S+](=O)([O-])c2ccc(COC(=O)N(C)C)cc2)O[C@@H]2O[C@]3(C)CC[C@H]4[C@H](C)CC[C@@H]1[C@@]24OO3 (stereo partly drawn) | – | 118 nM (active)
CCN(CC)CCN1C(=O)CN=C(c2ccccc2F)c2cc(Cl)ccc21 | 24.3% (inactive) | –
CN(C)CCN(C)CCc1ccc(Cl)c(Cl)c1 | 9.76% (inactive) | –

Experiment: qHTS of pediatric cancer cell lines to identify multiple opportunities for drug repurposing: Primary screen for SK-N-SH cells (AID 1347098); note: nearly all actives have a fitted effect of over 65% in size;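 for activity change, negative = cytotoxic: DMSO served as neutral control and bortezomib at 2.3 µM as positive control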
Conditions: SK-N-SH viability, CellTiter-Glo luminescence, 48 h; series mostly up to 57 µM; activity change, negative = cytotoxic: at the top concentration
Procedure, shortened: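 Cells (500-1,000/well) rested 5 h, then received compounds for 48 h; metabolically active cells were measured by CellTiter-Glo luminescence. Final concentrations spanned up to 46 µM (MIPE, 11-point) or 0.59 nM-46 µM (NPC, 8-point) in primary screens, 11-point in follow-ups.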

Compound | Potency | activity change, negative = cytotoxic
C[C@H]1O[C@@H](O[C@H]2[C@@H](O)C[C@H](O[C@H]3[C@@H](O)C[C@H](O[C@H]4CC[C@@]5(C)[C@H](CC[C@@H]6[C@@H]5CC[C@]5(C)[C@@H](C7=CC(=O)OC7)CC[C@]65O)C4)O[C@@H]3C)O[C@@H]2C)C[C@H](O)[C@@H]1O | 86.4 nM (active) | –
CC(C)CC(N(C)C)C1(c2ccc(Cl)cc2)CCC1 (stereo not drawn) | – | -4.21% (inactive)
CCOC(=O)C1(c2ccccc2)CCN(CCC(C#N)(c2ccccc2)c2ccccc2)CC1 | – | -11% (inactive)
COc1ccc(Cc2nccc3cc(OC)c(OC)cc23)cc1OC | inactive | –
Cn1cc(C2=C(c3cn(C4CCN(Cc5ccccn5)CC4)c4ccccc34)C(=O)NC2=O)c2ccccc21 | – | -25.2% (inactive)
Cc1sc2c(c1C)C(c1ccc(Cl)cc1)=N[C@@H](CC(=O)OC(C)(C)C)c1nnc(C)n1-2 | 2410 nM (active) | –
CCN(CC)CCN1C(=O)CN=C(c2ccccc2F)c2cc(Cl)ccc21 | – | -9.15% (inactive)
